# From the supplement of paper PMC3334620
# In all, about 33,000 sequences were measured (“E-score (-0.5 to 0.5)”: median about -0.01, highest 2% from about 0.26 on). For the sample, the highest values were picked, then their nearest neighbours and some sequences at random.
# Molecular target: Ste12 (UniProt P13574)
# Assay: PBM E-score (8-mer binding enrichment) (E-score (-0.5 to 0.5)); higher = stronger / more preferred TF binding
# Settings: protein concentration: 200 nM; construct: GST-DNA-binding domain
# Method in brief: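 E-scores (a modified Wilcoxon-Mann-Whitney statistic) were assigned by the Universal PBM Analysis Suite to every ungapped eight-base word pooled with its reverse complement. The input came from universal all-10-mer Agilent arrays made double-stranded by primer extension and probed with GST-tagged yeast transcription factors at about 100-200 nM. Fluorescent anti-GST detected bound protein, and masliner normalised the scans.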
# Chain of UniProt P13574 (P13574 whole entry): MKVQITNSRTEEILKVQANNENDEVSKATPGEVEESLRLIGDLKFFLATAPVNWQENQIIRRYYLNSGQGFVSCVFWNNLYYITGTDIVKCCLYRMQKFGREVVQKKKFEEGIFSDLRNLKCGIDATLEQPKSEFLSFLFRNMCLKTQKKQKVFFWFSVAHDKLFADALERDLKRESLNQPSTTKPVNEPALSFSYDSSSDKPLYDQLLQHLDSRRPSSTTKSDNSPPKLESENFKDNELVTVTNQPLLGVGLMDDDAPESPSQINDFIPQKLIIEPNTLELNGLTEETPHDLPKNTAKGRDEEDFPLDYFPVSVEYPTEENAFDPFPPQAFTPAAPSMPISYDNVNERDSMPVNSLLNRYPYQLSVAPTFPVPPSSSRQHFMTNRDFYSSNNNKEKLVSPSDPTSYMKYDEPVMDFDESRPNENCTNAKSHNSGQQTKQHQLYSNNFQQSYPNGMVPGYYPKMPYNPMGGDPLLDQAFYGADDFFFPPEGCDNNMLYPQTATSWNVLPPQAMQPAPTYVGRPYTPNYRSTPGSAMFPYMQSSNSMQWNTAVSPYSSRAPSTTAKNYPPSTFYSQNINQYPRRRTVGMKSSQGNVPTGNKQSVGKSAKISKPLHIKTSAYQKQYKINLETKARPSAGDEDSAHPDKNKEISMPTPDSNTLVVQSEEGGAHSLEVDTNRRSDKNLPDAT
row,Sequence,PBM E-score
1,CAGAGCAC,0.0445
2,CTAACAGA,0.153
3,GGGGGAAA,0.241
4,ACGGAAAA,0.177
5,CCCACCCC,0.391
6,ACGTTTAG,-0.156
7,CGCGGGGA,0.333
8,GAGTTGGA,0.0912
9,TCTCAAAA,0.275
10,CTGTTACC,-0.03
11,ACAAACAG,0.125
12,ATGTGTCA,0.119
13,CGTTTTCA,0.132
14,AGCTGAAA,0.264
15,CAATCCCG,0.321
16,TTATTAAA,0.321
17,ATCCGATG,0.277
18,ATTATTTG,0.106
19,ACGTCTCA,0.274
20,CGCCAAAA,0.227
21,GAATAATA,0.286
22,CATTTTAG,0.267
23,CGTTTCCC,0.165
24,GGCGCAAA,0.218
25,AAAAACGG,0.174

row,Sequence,PBM E-score
1,GGGACACA,0.17
2,ATTTACAC,0.18
3,CATGAAAG,-0.00226
4,AAAAGGAA,0.188
5,GTTTTCCA,0.093
6,CAATTTAA,0.2
7,AGCAAACG,-0.0967
8,GATAGATC,-0.194
9,AAAACTCG,0.125
10,CTACCGAA,-0.131
11,CTCACAGA,0.00059
12,ACAAAAAT,0.288
13,TAAAAAGA,0.248
14,GGTTTAAA,0.211
15,ACCGCCCT,-0.00709
16,ATGTATCA,0.344
17,GCATTCGC,-0.276
18,CAAGGAGG,-0.075
19,CGTTAGGA,0.0933
20,CGTAGAAA,-0.0538
21,AAGCCCCA,-0.237
22,ACGTGAAA,0.323
23,CTCTGAAC,-0.092
24,GCCACAGC,-0.299
25,CAATATTA,0.176

row,Sequence,PBM E-score
1,AGGGTCTC,-0.153
2,CCCCACCG,0.137
3,TCCTCCCA,-0.0691
4,GGTTACTA,0.0972
5,AAACATAT,0.273
6,CAGCTCAC,-0.301
7,AGTCAGTG,-0.0387
8,AAGTTGCA,-0.0946
9,ACGTAGCG,-0.0127
10,GATGGAAA,0.0433
11,TCAGTCAA,-0.0289
12,TATAACAA,0.215
13,AATGATAT,0.113
14,GGCTCACC,-0.244
15,ATTTAAAT,0.327
16,AATATTAA,0.327
17,AATAAACA,0.284
18,AATCGACA,0.248
19,CGGATAAA,0.149
20,ATCCGATC,0.162
21,AGTATCAA,0.217
22,ATACACAC,-0.0713
23,GACCTCAC,-0.15
24,AGTTTTAC,0.143
25,ATTTAAAC,0.207

row,Sequence,PBM E-score
1,CTTGTGTA,0.0226
2,ACCGCTCA,-0.0178
3,GCTATGAC,0.0507
4,CCAAACGA,0.0156
5,ACCGTTAC,-0.0206
6,GCATGCCC,0.105
7,CGAATACA,0.0383
8,AGTAATAG,0.0705
9,GGTTACAC,-0.0834
10,AGCTAGCT,-0.0845
11,AACGATTC,-0.0106
12,AAGGATAA,-0.00803
13,ACGCCAGT,-0.084
14,AATAAATA,0.21
15,CACCGCAC,-0.00376
16,TCGATACA,0.19
17,GAGTAAGC,-0.0348
18,ATGTCTCC,-0.0509
19,GCGCGCGC,0.353
20,GTGTTTGA,0.301
21,GAGCATAA,0.131
22,ACCAAAAA,0.27
23,AAAAACGA,0.272
24,AATATCAG,0.0475
25,AATGTTAG,-0.00616

row,Sequence,PBM E-score
1,GAATGAGC,-0.0246
2,ATCTTCAC,0.145
3,ATATCAAG,0.139
4,GAGAGAGA,-0.0897
5,CAACTTAA,0.0143
6,AAACACCG,0.318
7,GCTTGAAA,0.198
8,AGTAGACG,-0.0195
9,AGAAAACG,0.0569
10,GACTGAAA,0.241
11,CGCGCGCC,0.157
12,CTATTAAA,0.219
13,TGTTTAAA,0.26
14,AAATCTTC,0.0263
15,CCCGCCGC,0.31
16,GTGAAAAA,0.232
17,AATCAACA,0.29
18,CTAGGAAA,-0.0731
19,AAGCTAGC,-0.242
20,CTTCGCTC,-0.224
21,GAAAAGCA,0.0143
22,GAAACCGA,0.267
23,ACCGCCCC,0.348
24,CAATACAA,0.294
25,ACGTTGGC,-0.0145

row,Sequence,PBM E-score
1,CAATGATA,0.074
2,GGGTGAAA,0.315
3,ATGGGTTC,-0.094
4,ACGGGTCT,-0.211
5,GGTAACAA,0.264
6,TGATGAAA,0.258
7,CCCGCACA,0.023
8,AAAGTGCG,0.0163
9,ACTTAAAA,0.183
10,CAACCGCG,0.0561
11,CCAAAAAC,0.216
12,TGTATCAA,0.392
13,ACTGGTCC,-0.0777
14,ATTTAAAA,0.314
15,CTTAATAA,0.232
16,CTCACTAC,0.00581
17,CATGTTTC,0.4
18,AGAAAACA,0.152
19,AACACATG,0.128
20,AATGAAAT,0.231
21,CCGCAGCG,-0.033
22,GAAACGTA,0.325
23,ATTCGAAA,0.286
24,CTGCGCCC,-0.239
25,GGTTTTTA,0.166

row,Sequence,PBM E-score
1,GTATCAAA,0.293
2,CACTTATG,0.00871
3,TGAAAACA,0.162
4,CCCATAAA,-0.0663
5,ATAGGAAA,0.0645
6,CGCCGTCA,0.0459
7,CCCGCGGC,0.224
8,AAAACGAC,0.0623
9,GTAACAGA,0.334
10,CTATGAAG,0.0327
11,AACTGTAT,0.134
12,AAACACTG,0.248
13,GATGAACC,0.062
14,AGGAGTAA,-0.0677
15,GTGTTACA,0.19
16,ACTACCTA,-0.242
17,CAGGGCGA,-0.103
18,AGACATAA,0.101
19,TGTTTCAA,0.484
20,TCAAACAA,0.266
21,ATACCACG,0.0272
22,ACGTTCTC,0.0364
23,GAAAACGA,-0.0839
24,ATGTCTCG,-0.114
25,CGCCCACA,0.197

row,Sequence,PBM E-score
1,AAAACACC,0.213
2,AGGTTACT,0.0862
3,ATAAATAA,0.266
4,AGAAACAG,0.0492
5,TGAAACCA,0.438
6,CCCCCCCG,-0.257
7,CCCCGCCG,0.242
8,GATACATC,0.0608
9,ATTCGTAA,0.166
10,CCGTTGCA,0.0898
11,AATTTTCA,0.165
12,GAGGGCCA,0.0172
13,AGTGGAAA,-0.0995
14,TGAAAGAA,0.131
15,ATGATAAT,0.13
16,ACCAACAA,0.269
17,TTTAAAAA,0.184
18,AACAAATG,0.176
19,CCGAATAG,-0.0705
20,GACTCACA,-0.201
21,ATGATAAA,0.209
22,GTGAAAAC,0.0815
23,ACAACATC,-0.0874
24,GTCTCCAA,0.0569
25,CCAAAATA,0.21

row,Sequence,PBM E-score
1,CAATTTAG,0.118
2,AATGAAGC,-0.0558
3,AGGTCAGA,-0.113
4,ACCGCGCT,-0.16
5,GAAAAATA,0.217
6,CAAACGAA,0.101
7,AAACATAC,0.241
8,AACAAAAA,0.332
9,TTATAAAA,0.268
10,CGATCTTC,-0.0861
11,TCCTAAGA,-0.00559
12,CCCCTACC,0.0111
13,ATGTAACA,0.288
14,CGTGTTTA,0.0319
15,AAAGCAAA,0.148
16,AGGGTGGG,0.35
17,GTTTAATA,0.179
18,AGTATACA,-0.108
19,CCTGGCTA,-0.217
